Test results taken from PubChem BioAssay (EPA / NIEHS).
Calls of active or inactive are those of the source. Rule for the calls: active = hit-call score of the fitted dose curve at least 0.9, where 1 is the maximum; inactive = score below 0.9.

Experiments:
[1] = ATG_CRE_CIS: Attagene CIS-FACTORIAL HepG2 Assay for human cAMP Responsive Element (CRE) binding protein 3 (AID 2282926); conditions: HepG2 CRE cis-reporter, Attagene multiplexed mRNA; actives raise or lower the signal
Procedure, shortened: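 Endogenous CRE-binding activity in HepG2 is reported through a cis-regulated transfected reporter. Following a day of exposure, mRNA levels are determined by reverse transcription PCR and fluorescent fragment analysis; fits run in both directions versus DMSO.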

[2] = molecular target: CCAAT/enhancer-binding protein beta (Homo sapiens) (UniProt P17676); assay: ATG_C_EBP_CIS: Attagene CIS-FACTORIAL HepG2 Assay for human CCAAT/Enhancer Binding Protein (C/EBP) beta (AID 2282927); conditions: HepG2 Attagene cis-factorial transcription factor reporter; actives raise or lower the signal
CCAAT/enhancer-binding protein beta (Homo sapiens), sequence (P17676 whole entry, looked up): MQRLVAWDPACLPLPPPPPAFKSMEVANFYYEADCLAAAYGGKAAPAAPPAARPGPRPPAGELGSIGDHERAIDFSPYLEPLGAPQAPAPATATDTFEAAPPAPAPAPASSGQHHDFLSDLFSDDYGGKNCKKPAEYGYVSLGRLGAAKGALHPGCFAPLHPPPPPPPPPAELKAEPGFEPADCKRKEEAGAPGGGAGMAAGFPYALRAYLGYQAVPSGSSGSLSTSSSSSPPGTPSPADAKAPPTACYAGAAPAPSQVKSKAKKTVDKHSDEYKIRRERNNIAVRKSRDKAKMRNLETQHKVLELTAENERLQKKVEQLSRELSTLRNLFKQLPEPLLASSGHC
Procedure, shortened: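 Transiently transfected HepG2 (MRTU library, endogenous TF-driven promoters); 24 h dosing; total RNA → oligo(dT) RT → PCR → 6-FAM primer extension → HpaI digest → CE; fit bidirectionally vs DMSO.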

[3] = ATG_CMV_CIS: Attagene CIS-FACTORIAL HepG2 Assay for human CMV (Internal Marker) (AID 2282928); conditions: HepG2 CMV promoter reporter, transcription factor profiling; actives raise or lower the signal;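 note: endpoint acts as a background internal control marker rather than a target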
Procedure, shortened: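 After transient transfection of HepG2 with reporter transcription units driven by cis-regulatory promoters, cells receive test chemical for 24 h. Labeled reporter amplicons, digested with HpaI, are sized and quantified by capillary electrophoresis against DMSO.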

[4] = ATG_DR4_LXR_CIS: Attagene CIS-FACTORIAL HepG2 Assay for human Liver X Receptor (LXR), DR4 submotif (AID 2282929); conditions: HepG2 Attagene DR4 cis-reporter, mRNA transcription; actives raise or lower the signal
Procedure, shortened: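 Readout: reporter transcript fluorescence after RT-PCR and capillary electrophoresis, fitted bidirectionally against DMSO controls. Human HepG2 liver cells carried transiently transfected multiplexed reporter constructs; endogenous transcription factor activity measured 24 h post-dosing.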

[5] = molecular target: Aryl hydrocarbon receptor (Homo sapiens) (UniProt P35869); assay: ATG_Ahr_CIS: Attagene CIS-FACTORIAL HepG2 Assay for human Aryl Hydrocarbon Receptor (Ahr) (AID 2282930); conditions: HepG2 AhR cis-factorial reporter transcription; actives raise or lower the signal
Aryl hydrocarbon receptor (Homo sapiens), sequence (P35869 whole entry, looked up): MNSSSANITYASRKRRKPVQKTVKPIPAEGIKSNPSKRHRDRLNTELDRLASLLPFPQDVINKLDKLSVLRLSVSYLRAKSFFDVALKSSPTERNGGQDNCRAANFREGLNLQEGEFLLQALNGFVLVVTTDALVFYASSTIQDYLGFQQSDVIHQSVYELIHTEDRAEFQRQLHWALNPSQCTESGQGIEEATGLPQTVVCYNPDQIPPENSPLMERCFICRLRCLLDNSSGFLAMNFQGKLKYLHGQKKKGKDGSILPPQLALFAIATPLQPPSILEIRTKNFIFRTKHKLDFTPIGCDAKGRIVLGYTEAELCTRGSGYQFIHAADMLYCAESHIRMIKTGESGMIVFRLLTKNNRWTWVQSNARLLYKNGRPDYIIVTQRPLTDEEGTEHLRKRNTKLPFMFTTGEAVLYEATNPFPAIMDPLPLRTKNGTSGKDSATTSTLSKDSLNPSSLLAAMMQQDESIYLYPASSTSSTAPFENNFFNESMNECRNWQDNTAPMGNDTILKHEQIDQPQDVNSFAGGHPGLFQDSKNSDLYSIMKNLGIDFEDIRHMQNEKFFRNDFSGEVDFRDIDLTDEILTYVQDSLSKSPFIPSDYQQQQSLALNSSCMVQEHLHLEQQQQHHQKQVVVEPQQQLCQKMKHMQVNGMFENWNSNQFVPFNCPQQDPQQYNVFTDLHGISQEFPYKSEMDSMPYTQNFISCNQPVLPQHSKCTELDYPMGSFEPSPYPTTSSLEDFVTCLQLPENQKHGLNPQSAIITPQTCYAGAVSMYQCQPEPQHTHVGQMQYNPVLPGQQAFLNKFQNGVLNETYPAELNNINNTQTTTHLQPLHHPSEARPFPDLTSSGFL
Procedure, shortened: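 Read-out: reporter mRNA quantified by RT-PCR with fluorescent primer extension and capillary electrophoresis. Human HepG2 liver cells carried transfected cis-promoter reporter units and were exposed to chemical for 24 h; gain or loss fitted relative to DMSO.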

[6] = ATG_AP_1_CIS: Attagene CIS-FACTORIAL HepG2 Assay for human Activator Protein 1 (AP-1) (AID 2282931); conditions: HepG2 Attagene cis-factorial AP-1 reporter mRNA; actives raise or lower the signal
Procedure, shortened: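 Reporter transcripts were measured 24 h after dosing by RT-PCR and capillary electrophoresis of fluorescent fragments. Cells: HepG2 carrying transfected cis-regulated reporter constructs reading endogenous factor activity. Gain or loss fitted against DMSO.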

[7] = ATG_AP_2_CIS: Attagene CIS-FACTORIAL HepG2 Assay for human Activator Protein 2 (AP-2) (AID 2282932); conditions: HepG2 AP-2 cis-reporter, Attagene transcription factor profiling; actives raise or lower the signal
Procedure, shortened: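 HepG2 cells transiently transfected with cis-element reporter units and exposed for 24 h. Reporter mRNA measured by RT-PCR, FAM labelling, HpaI digestion and capillary electrophoresis. Changes in either direction fitted relative to DMSO.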

[8] = ATG_BRE_CIS: Attagene CIS-FACTORIAL HepG2 Assay for human Bone Morphogenetic Protein (BMP) Response Element (BRE) (AID 2282933); conditions: HepG2 BMP response element reporter, Attagene transcription factor profiling; actives raise or lower the signal
Procedure, shortened: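 Fluorescence-labelled reporter cDNA fragments, separated by capillary electrophoresis, gave the signal for this component of a 52-readout multiplex. HepG2 cells were transfected, exposed to chemicals for 24 h, and compared with DMSO using bidirectional fitting.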

[9] = molecular target: Retinoic acid receptor alpha (Homo sapiens) (UniProt P10276); assay: ATG_DR5_RAR_CIS: Attagene CIS-FACTORIAL HepG2 Assay for human Retinoic Acid Receptor Alpha (RARE), DR5 submotif (AID 2282934); conditions: HepG2 Attagene cis-factorial RARE DR5 reporter, mRNA; actives raise or lower the signal;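 for AC50: reporter responds to endogenous RAR alpha beta and gamma in HepG2 not RARA alone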
Retinoic acid receptor alpha (Homo sapiens), sequence (P10276 whole entry, looked up): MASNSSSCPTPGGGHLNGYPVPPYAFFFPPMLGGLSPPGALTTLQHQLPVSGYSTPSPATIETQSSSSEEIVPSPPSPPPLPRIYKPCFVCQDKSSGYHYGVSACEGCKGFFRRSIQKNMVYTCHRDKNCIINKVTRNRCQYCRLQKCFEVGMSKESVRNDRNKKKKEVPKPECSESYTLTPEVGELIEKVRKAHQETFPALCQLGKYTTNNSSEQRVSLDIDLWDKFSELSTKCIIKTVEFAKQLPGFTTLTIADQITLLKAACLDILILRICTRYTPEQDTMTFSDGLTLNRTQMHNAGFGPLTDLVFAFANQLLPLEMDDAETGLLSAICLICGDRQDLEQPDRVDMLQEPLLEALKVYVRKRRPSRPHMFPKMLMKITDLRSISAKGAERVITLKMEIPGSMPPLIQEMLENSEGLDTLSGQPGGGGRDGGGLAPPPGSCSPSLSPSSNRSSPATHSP
Procedure, shortened: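 Read-out: DR5-driven reporter transcript measured by RT-PCR, 6-FAM primer extension, HpaI digest and capillary electrophoresis. Human HepG2 liver cells carry transiently transfected cis-element reporter constructs; dosing lasts 24 h. Gain or loss of signal fitted against DMSO baseline.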

[10] = molecular target: Transcription factor E2F1 (Homo sapiens) (UniProt Q01094); assay: ATG_E2F_CIS: Attagene CIS-FACTORIAL HepG2 Assay for human E2F Transcription Factor 1 (AID 2282935); conditions: HepG2 Attagene cis-reporter, E2F reporter RNA transcripts; actives raise or lower the signal
Transcription factor E2F1 (Homo sapiens), sequence (Q01094 whole entry, looked up): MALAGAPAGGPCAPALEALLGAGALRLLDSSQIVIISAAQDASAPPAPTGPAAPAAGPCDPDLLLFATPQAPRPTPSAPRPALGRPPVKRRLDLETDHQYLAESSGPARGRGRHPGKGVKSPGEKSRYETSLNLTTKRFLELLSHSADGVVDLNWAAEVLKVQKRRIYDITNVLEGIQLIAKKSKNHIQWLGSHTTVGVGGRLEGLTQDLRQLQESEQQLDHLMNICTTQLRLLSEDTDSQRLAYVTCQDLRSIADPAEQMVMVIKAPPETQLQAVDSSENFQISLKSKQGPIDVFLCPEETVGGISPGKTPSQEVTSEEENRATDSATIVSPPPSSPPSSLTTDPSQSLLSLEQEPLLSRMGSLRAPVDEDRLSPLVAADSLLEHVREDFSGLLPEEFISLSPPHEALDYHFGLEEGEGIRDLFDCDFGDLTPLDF
Procedure, shortened: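 Endogenous E2F1 activity read through cis-promoter reporter units transfected into HepG2. After 24 h compound treatment, reporter mRNA measured by RT-PCR, HpaI digestion and capillary electrophoresis. Bidirectional fit versus DMSO.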

[11] = ATG_E_Box_CIS: Attagene CIS-FACTORIAL HepG2 Assay for human Enhancer Box (E-box) (AID 2282936); conditions: HepG2 E-box cis-reporter transcription, actives raise or lower the signal
Procedure, shortened: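 HepG2 cells transiently transfected with multiplexed cis-element reporter units, dosed 24 h; reporter mRNA quantified by RT-PCR, 6-FAM labelling, HpaI digestion and capillary electrophoresis. E-box (USF1) signal fitted bidirectionally vs DMSO.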

[12] = ATG_M_61_CIS: Attagene CIS-FACTORIAL HepG2 Assay for M61 Transcription Factor (Internal Marker) (AID 2282937); conditions: HepG2 Attagene CIS-FACTORIAL M61 internal marker reporter; actives raise or lower the signal
Procedure, shortened: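 Readout: fluorescent reporter mRNA fragments resolved by capillary electrophoresis after RT-PCR. Transiently transfected human HepG2 cells carried MRTU constructs reporting endogenous TF activity; 24 h chemical exposure; gain or loss of signal fitted relative to DMSO.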

[13] = ATG_EGR_CIS: Attagene CIS-FACTORIAL HepG2 Assay for human Early Growth Response 1 (EGR1) (AID 2282938); conditions: HepG2 Attagene CIS-FACTORIAL EGR reporter mRNA; actives raise or lower the signal
Procedure, shortened: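 Read-out: fluorescent reporter-mRNA fragments resolved by capillary electrophoresis after RT-PCR, 24 h post-dose in transiently transfected HepG2. Endogenous transcription-factor activity reported via cis-element-regulated reporter units; gain or loss fitted relative to DMSO.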

[14] = ATG_M_19_CIS: Attagene CIS-FACTORIAL HepG2 Assay for M19 Transcription Factor (Internal Marker) (AID 2282939); conditions: HepG2 Attagene CIS-FACTORIAL M19 internal marker reporter; actives raise or lower the signal
Procedure, shortened: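 HepG2, MRTU transient transfection, 24 h dosing. Total RNA → RT-PCR → 6-FAM primer extension → HpaI digest → CE fluorescence. Bidirectional curve fit, DMSO negative control.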

[15] = ATG_ERE_CIS: Attagene CIS-FACTORIAL HepG2 Assay for Estrogen Response Element (ERE) (AID 2282940); conditions: HepG2 ERE cis-reporter, Attagene RNA transcript; actives raise or lower the signal
Procedure, shortened: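 After a 24 h chemical treatment, RNA from reporter-transfected HepG2 cells is reverse-transcribed, PCR-amplified and fluorescently labelled. Fragments separated by capillary electrophoresis give reporter signal; DMSO serves as negative control.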

[16] = ATG_Ets_CIS: Attagene CIS-FACTORIAL HepG2 Assay for human Erythroblast Transformation Specific (ETS) (AID 2282941); conditions: HepG2 ETS cis-reporter transcription, actives raise or lower the signal
Procedure, shortened: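 Human HepG2 hepatoma cells were transiently transfected with promoter-driven reporter constructs and treated for 24 hours. Reporter transcripts were quantified by RT-PCR with fluorescent primer extension; bidirectional curve fitting used DMSO as reference.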

[17] = molecular target: Hepatocyte nuclear factor 3-beta (Homo sapiens) (UniProt Q9Y261); assay: ATG_FoxA2_CIS: Attagene CIS-FACTORIAL HepG2 Assay for human Forkhead box A2 (FOXA2) (AID 2282942); conditions: HepG2 cis-reporter transcription factor activity, 24 h; actives raise or lower the signal
Hepatocyte nuclear factor 3-beta (Homo sapiens), sequence (Q9Y261 whole entry, looked up): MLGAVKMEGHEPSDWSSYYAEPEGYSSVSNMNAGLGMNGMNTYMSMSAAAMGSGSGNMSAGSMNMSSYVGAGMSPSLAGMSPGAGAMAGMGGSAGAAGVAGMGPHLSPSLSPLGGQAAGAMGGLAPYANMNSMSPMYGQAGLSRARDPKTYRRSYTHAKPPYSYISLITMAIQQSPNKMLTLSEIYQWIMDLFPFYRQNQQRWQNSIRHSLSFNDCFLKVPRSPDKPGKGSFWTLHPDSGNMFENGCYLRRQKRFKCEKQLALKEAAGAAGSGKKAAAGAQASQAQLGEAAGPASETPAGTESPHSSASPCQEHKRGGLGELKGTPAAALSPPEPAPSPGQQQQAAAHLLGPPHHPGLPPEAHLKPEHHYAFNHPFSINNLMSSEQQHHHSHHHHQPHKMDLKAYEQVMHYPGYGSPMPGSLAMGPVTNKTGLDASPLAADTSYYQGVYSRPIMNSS
Procedure, shortened: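 Readout: fluorescent reporter transcripts resolved by capillary electrophoresis after RT-PCR. Transiently transfected HepG2, 24 h compound exposure, endogenous TF activity at cis promoter elements. Gain or loss of signal fitted relative to DMSO.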

[18] = ATG_FoxO_CIS: Attagene CIS-FACTORIAL HepG2 Assay for human Forkhead box O (FoxO) (AID 2282943); conditions: HepG2 Attagene cis-reporter, FoxO element, mRNA; actives raise or lower the signal
Procedure, shortened: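 Read-out: fluorescence of 6-FAM-labelled reporter cDNA fragments resolved by capillary electrophoresis. Transiently transfected HepG2 cells were dosed for 24 h; activity fitted in both directions relative to DMSO controls.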

[19] = ATG_GATA_CIS: Attagene CIS-FACTORIAL HepG2 Assay for human GATA Binding Protein (AID 2282944); conditions: HepG2 GATA cis-element reporter, Attagene multiplex mRNA; actives raise or lower the signal
Procedure, shortened: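 Cells: HepG2, transiently transfected with cis-regulated reporter transcription units. Exposure: 24 h. Detection: RT-PCR plus capillary electrophoresis of FAM-labeled fragments. Analysis: bidirectional, DMSO as baseline.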

Measured: AC50

CC1COC(Cn2cncn2)(c2ccc(Oc3ccc(Cl)cc3)cc2Cl)O1 (stereo not drawn)
active: [1] 1.6 µM | [2] 0.829 µM | [6] 4.29 µM | [8] 1.71 µM | [15] 0.245 µM
inactive: [3] | [4] | [5] | [7] | [9] | [10] | [11] | [12] | [13] | [14] | [16] | [17] | [18] | [19]

CCOP(=S)(OCC)SCn1c(=O)oc2cc(Cl)ccc21
active: [1] 9.92 µM | [2] 12.9 µM | [3] 26.4 µM | [4] 80.8 µM | [8] 50 µM | [9] 12.7 µM | [16] 50 µM
inactive: [5] | [6] | [7] | [10] | [11] | [12] | [13] | [14] | [15] | [17] | [18] | [19]

Cc1cc(Cl)ccc1OCC(=O)O
inactive: [1] | [2] | [3] | [4] | [5] | [6] | [7] | [8] | [10] | [11] | [12] | [13] | [14] | [15] | [16] | [17] | [18] | [19]

Fc1ccc(Oc2ccnc3cc(Cl)cc(Cl)c23)cc1
active: [3] 6.43 µM | [4] 2.72 µM | [9] 2.77 µM | [11] 5.95 µM
inactive: [1] | [2] | [5] | [6] | [7] | [8] | [10] | [12] | [13] | [14] | [15] | [16] | [17] | [18] | [19]

Cc1ccc(-c2c(Cl)nc(C#N)n2S(=O)(=O)N(C)C)cc1
inactive: [3] | [4] | [5] | [7] | [10] | [11] | [12] | [13] | [14] | [15] | [16] | [17] | [18] | [19]
active: [1] 7.83 µM | [2] 7.57 µM | [6] 9.12 µM | [8] 10.3 µM | [9] 11.9 µM

CCCCNC(=O)n1c(NC(=O)OC)nc2ccccc21
inactive: [1] | [2] | [3] | [4] | [5] | [6] | [7] | [8] | [9] | [10] | [11] | [12] | [13] | [14] | [15] | [16] | [17] | [18] | [19]
